From PubChem
HCV inhibitor: inhibitors of hepatitis C virus infection; Potency, µM (series often up to 41.8 µM), for inactives: at the top dose activity change, negative = inhibition, most hits filed as inhibitors; AID 651820; Huh7.5.1 HCVcc-Cre infection, luciferase reporter, 44 h; hit rate 3.4% among 340,000; active = well fitted inhibition curve with a large enough effect; inconclusive = small, poorly fitted or top-dose-only effect, or another doubt; inactive = no such curve, though single readings can be large or run the other way
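Cells (1,000/well) were plated 4 h before compound, then infected with HCVcc-Cre virus (~0.5 moi). After 44 h further culture, infection was read as luciferase luminescence following a 15 min substrate incubation at room temperature.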
Vaccinia mCherry: inhibitors of vaccinia virus infection (mCherry reporter signal); AID 720579; Vaccinia virus mCherry reporter infection, fluorescence; hit rate 0.63% among 310,000; Potency, µM (doses to about 36.5 µM), for the others: at the highest dose activity change, negative = inhibition, hits mostly inhibitors; calls by dose curve; tested in A549 cells; note: nearly all actives have a fitted effect of over 35% in size
Vaccinia Venus: vaccinia inhibition (Venus reporter). Vaccinia virus Venus reporter expression, fluorescence. Potency, µM (titrated, usually from 36.5 µM), inactives show at the top dose activity change, negative = inhibition, hits mostly inhibitors. hit rate 0.46% among 330,000. AID 720580; calls by dose curve; tested in A549 cells; note: nearly all actives have a fitted effect of over 30% in size
* hit, by the source's call; i = inactive; ? = inconclusive; . = no result shown; [ ] = another dose, or the depositor's remark. Compounds with a hit are over-represented: about 3.3% of the library has one in this group of screens. % is set by controls: 0 for no effect and ±100 for the full control effect; potency is the fitted concentration of half-maximal effect.

SMILES | HCV inhibitor | Vaccinia mCherry | Vaccinia Venus
Cc1ccc2oc(=O)cc(CN3CCCCC3)c2c1 | ? | -10.7% | -6.4%
COCCOc1ccc(C(F)(F)F)cc1NC(=O)COC(=O)c1cc([N+](=O)[O-])ccc1N1CCOCC1 | ? | -14.5% | -26.0%
COc1ccc(Cc2nc3c4cnn(-c5ccccc5Br)c4ncn3n2)cc1 | . | -13.4% | -12.4%
CCCN1CNc2c(c(=O)[nH]c(=S)n2CCc2cccs2)C1 | . | i | -16.2%
COc1ccc(NC(=O)/C=C/c2ccc(S(=O)(=O)N3CCOCC3)cc2)cc1 | -4.2% | . | .
O=C(N=Nc1c(O)[nH]c2ccccc12)c1ccc(CN2CCOCC2)cc1 | -2.1% | -8.2% | -8.1%
CN(C)c1ccc(C(C(=O)NC2CCCCC2)N(Cc2ccco2)C(=O)c2snc(C(N)=O)c2N)cc1 (stereo not drawn) | 11.2µM* | -14.6% | -5.9%
C=C(C)CN(CC)C(=O)CN1C(=O)NC(C)(c2ccc3ccccc3c2)C1=O (stereo not drawn) | -25.0% | i | -12.9%
CCN(C[C@H]1N[C@@](C)(C(=O)OC)[C@H]2C(=O)N(C)C(=O)[C@@H]12)C(=O)Nc1ccc(F)cc1 | -1.6% | -13.2% | -8.7%
O=C(NNc1ncnc2sccc12)c1ccc(Cl)cc1 | ? | ? | -26.2%
O=C(Cc1ccccc1)N/N=C/c1cc(Br)cc(Cl)c1O | ? | 12.6µM* | ?
CC(C)(O)/C=C/C(=O)[C@](C)(O)C1[C@H](O)C[C@@]2(C)C3CC=C4C(C=C(O[C@@H]5O[C@H](CO)[C@@H](O)[C@H](O)[C@H]5O)C(=O)C4(C)C)[C@]3(C)C(=O)C[C@]12C (stereo partly drawn) | 44.3% | i | -21.9%
O=C(CCCN1C(=O)/C(=C/c2cccc(Br)c2)SC1=S)Nc1ccccn1 | 11.2µM* | . | .
COc1cccc(-c2nc(-c3ccc(NC(=O)Cc4ccccc4OC)cc3)no2)c1 | 6.31µM* | i | 9.6%
Cc1cccc(NC(=O)c2cc([N+](=O)[O-])ccc2Cl)c1O | -22.9% | -5.8% | -7.8%
Cc1ccc(S(=O)(=O)N2CCN(C(=O)c3cc(=O)[nH]c4ccccc34)CC2)c(C)c1 | 14.1µM* | . | .
Cc1cccc(CCNC(=O)C2CCN(c3ncnc4c3nc3n4CCCCC3)CC2)c1 | . | i | -10.5%
O=C(CCCN1C(=O)/C(=C/c2cccc(Br)c2)SC1=S)Nc1cccnc1 | ? | ? | -28.3%
OC(CNCCCN1CCCCC1)COc1ccccc1 (stereo not drawn) | 10µM* | . | ?
CC(C)Cc1ccc(S(=O)(=O)NCc2nc3cccnc3n2Cc2ccccc2)cc1 | . | -14.0% | -14.6%
O=C1NCCc2cc3c(cc21)OCO3 | 7.0% | -10.6% | -11.8%
CC1=C(C(=O)Nc2cccnc2)C(c2ccccc2)n2nc(-c3ccc(O)cc3)nc2N1 (stereo not drawn) | . | 5.1% | -10.8%
COc1cc2c(c3oc(=O)cc(CC(=O)O)c13)CCC(C)(C)O2 | 10µM* | . | .
COc1ccc(C2=NN(C(=O)CN3CCCCC3)C(c3ccc(C)cc3)C2)cc1 (stereo not drawn) | -0.5% | -12.6% | -23.5%
COc1ccc(OC)c(-c2nc(C(=O)NC3CCN(Cc4ccccc4)CC3)cc3c2[nH]c2ccccc23)c1 | 6.31µM* | -29.1% | -18.8%
SMILES | HCV inhibitor | Vaccinia mCherry | Vaccinia Venus
CNC[C@@H](CC1CCCCC1)NC[C@H](CC(C)C)NCCc1cccc(C(F)(F)F)c1 | ? | 14.1µM* | ?
C#CCOCCOCCOCCNc1nc(N2CCN(C(=O)CCCCCCCCCCNC(=O)Cn3cc(CCCCCN)nn3)CC2)nc(N2CCN(C(=O)CCCCCCCCCCNC(=O)[C@H]([C@@H](C)CC)n3cc(CCCCN=C(N)N)nn3)CC2)n1 | ? | ? | 5.62µM*
C=CC[n+]1c(-c2ccc(Cl)cc2Cl)csc1Nc1c(C)n(C)n(-c2ccccc2)c1=O | 12.6µM* | ? | ?
CCN(CC)CC#CCC(O)(c1ccccc1)c1ccc(Br)cc1 (stereo not drawn) | 10µM* | . | .
COc1ccc(NC(=O)C2(S(=O)(=O)c3ccc(C)cc3)CC2)cc1OC | 8.8% | -15.3% | 1.1%
COC(=O)c1ccc(C(=O)N2CCc3c(C(=O)NC(C)c4ccco4)c(OC)cc(=O)n3CC2)cc1 (stereo not drawn) | . | -11.5% | 0.0%
CCCN1CCN(C(=O)c2cc(COc3ccc4ncccc4c3)on2)CC1 | 10µM* | i | -10.4%
COc1cccc(CNc2cnc3ccccc3c2)c1O | -24.1% | -23.1% | -26.5%
CCCCc1nn2c(=O)cc(COC(=O)c3ccccc3C)nc2s1 | . | 0.0% | 0.3%
O=C(C[N+]1(CCO)CCOCC1)c1cccs1 | . | -9.4% | -6.4%
Cc1ccc2oc(=O)cc(CN3CCN(C/C=C/c4ccccc4)CC3)c2c1 | 10µM* | -15.8%[7.34 µM] | 2.5%[7.34 µM]
COc1cc(O)ccc1CN1CCc2nnc(C(C)NC(=O)c3cc(F)ccc3F)n2CC1 (stereo not drawn) | . | i | -10.4%
CCn1c2ccccc2c2cc(NC(=O)CSc3nnc(-c4ccccc4)o3)ccc21 | 7.08µM* | ? | -10.2%
